# Test results as given in the supplement of paper PMC4466140.
# Experiments:
# Experiment in all cases: SPOT peptide array binding signal intensity (averaged, normalized) (arbitrary units (background-subtracted, floor 0; scale differs between SH3 domains)); higher = stronger binding of the SH3 domain to the peptide
# [1] = biological target: CaNbp2
# Method in brief: (§1)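 GST-fused SH3 domains from four yeast species were expressed in E. coli BL21(DE3), purified on glutathione Sepharose and incubated at 10 μg/ml overnight at 4°C in TBS-based blocking buffer on cellulose membranes carrying synthetic 15-mer peptides, with cysteines replaced by serines. Bound protein was detected with anti-GST antibody, an HRP anti-mouse secondary and luminol, then imaged and quantified with Genespotter. Binding signal is the normalized, background-subtracted spot intensity averaged over replicates, in arbitrary units that differ between domains.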
# [2] = biological target: CaRvs167
# Method in brief: as §1
# [3] = biological target: CaRvs167-3
# Method in brief: as §1
# [4] = biological target: CaSho1
# Method in brief: as §1
# [5] = biological target: CaSla1-D1-D2
# Method in brief: as §1
# [6] = biological target: CaSla1-D3
# Method in brief: as §1
# [7] = biological target: ScAbp1
# Method in brief: as §1
# [8] = biological target: ScBbc1
# Method in brief: as §1
# [9] = biological target: ScBem1-D1
# Method in brief: as §1
# [10] = biological target: ScBzz1-D1
# Method in brief: as §1
# [11] = biological target: ScBzz1-D2
# Method in brief: as §1
# [12] = biological target: ScCyk3
# Method in brief: as §1
# [13] = biological target: ScFus1
# Method in brief: as §1
# [14] = biological target: ScHof1
# Method in brief: as §1
# [15] = biological target: ScHse1
# Method in brief: as §1
# [16] = biological target: ScLsb1
# Method in brief: as §1
# [17] = biological target: ScLsb2
# Method in brief: as §1
# [18] = biological target: ScLsb3
# Method in brief: as §1
# [19] = biological target: ScLsb4
# Method in brief: as §1
# [20] = biological target: ScMyo3
# Method in brief: as §1
# [21] = biological target: ScMyo5
# Method in brief: as §1
# [22] = biological target: ScNbp2
# Method in brief: as §1
# [23] = biological target: ScPex13
# Method in brief: as §1
# [24] = biological target: ScRvs167
# Method in brief: as §1
# [25] = biological target: ScSho1
# Method in brief: as §1
# [26] = biological target: ScSla1-D1-D2
# Method in brief: as §1
# [27] = biological target: ScSla1-D3
# Method in brief: as §1
# [28] = biological target: SpAbp1-D1
# Method in brief: as §1
# [29] = biological target: SpBbc1
# Method in brief: as §1
# [30] = biological target: SpBzz1-D1
# Method in brief: as §1
# [31] = biological target: SpBzz1-D2
# Method in brief: as §1
# [32] = biological target: SpCyk3
# Method in brief: as §1
# [33] = biological target: SpHof1
# Method in brief: as §1
# [34] = biological target: SpHof1-2
# Method in brief: as §1
# [35] = biological target: SpHof1-3
# Method in brief: as §1
# [36] = biological target: SpHse1
# Method in brief: as §1
# [37] = biological target: SpLsb1
# Method in brief: as §1
# [38] = biological target: SpLsb4
# Method in brief: as §1
# [39] = biological target: SpMyo1
# Method in brief: as §1
# [40] = biological target: SpNbp2
# Method in brief: as §1
# [41] = biological target: SpPex13
# Method in brief: as §1
# [42] = biological target: SpRvs167
# Method in brief: as §1
# [43] = biological target: SpSla1-D1-D2
# Method in brief: as §1
# [44] = biological target: SpSla1-D3
# Method in brief: as §1
# [45] = biological target: AgAbp1
# Method in brief: as §1
# [46] = biological target: AgBbc1
# Method in brief: as §1
# [47] = biological target: AgBem1-D1
# Method in brief: as §1
# [48] = biological target: AgBzz1-D1
# Method in brief: as §1
# [49] = biological target: AgBzz1-D2
# Method in brief: as §1
# [50] = biological target: AgCyk3
# Method in brief: as §1
# [51] = biological target: AgFus1
# Method in brief: as §1
# [52] = biological target: AgHof1
# Method in brief: as §1
# [53] = biological target: AgHse1
# Method in brief: as §1
# [54] = biological target: AgLsb1
# Method in brief: as §1
# [55] = biological target: AgLsb4
# Method in brief: as §1
# [56] = biological target: AgMyo5
# Method in brief: as §1
# [57] = biological target: AgNbp2
# Method in brief: as §1
# [58] = biological target: AgRvs167
# Method in brief: as §1
# [59] = biological target: AgSho1
# Method in brief: as §1
# [60] = biological target: AgSla1-D1-D2
# Method in brief: as §1
# [61] = biological target: AgSla1-D3
# Method in brief: as §1
# [62] = biological target: CaAbp1-D1
# Method in brief: as §1
# [63] = biological target: CaAbp1-D2
# Method in brief: as §1
# [64] = biological target: CaBbc1
# Method in brief: as §1
# [65] = biological target: CaBem1-D1
# Method in brief: as §1
# [66] = biological target: CaBzz1-D1
# Method in brief: as §1
# [67] = biological target: CaBzz1-D2
# Method in brief: as §1
# [68] = biological target: CaCyk3
# Method in brief: as §1
# [69] = biological target: CaFus1
# Method in brief: as §1
# [70] = biological target: CaHof1
# Method in brief: as §1
# [71] = biological target: CaHse1
# Method in brief: as §1
# [72] = biological target: CaLsb1
# Method in brief: as §1
# [73] = biological target: CaLsb4
# Method in brief: as §1
# [74] = biological target: CaMyo5
# Method in brief: as §1
binder,measurement,setting,value
YLTRPLPSTPNEDSR,SPOT peptide array binding signal intensity,[1],≤ 0
same,SPOT peptide array binding signal intensity,[2],144
same,SPOT peptide array binding signal intensity,[3],≤ 0
same,SPOT peptide array binding signal intensity,[4],1020
same,SPOT peptide array binding signal intensity,[5],≤ 0
same,SPOT peptide array binding signal intensity,[6],≤ 0
same,SPOT peptide array binding signal intensity,[7],3.5
same,SPOT peptide array binding signal intensity,[8],5
same,SPOT peptide array binding signal intensity,[9],≤ 0
same,SPOT peptide array binding signal intensity,[10],6.5
same,SPOT peptide array binding signal intensity,[11],14
same,SPOT peptide array binding signal intensity,[12],≤ 0
same,SPOT peptide array binding signal intensity,[13],≤ 0
same,SPOT peptide array binding signal intensity,[14],9.5
same,SPOT peptide array binding signal intensity,[15],≤ 0
same,SPOT peptide array binding signal intensity,[16],20
same,SPOT peptide array binding signal intensity,[17],2.5
same,SPOT peptide array binding signal intensity,[18],3260
same,SPOT peptide array binding signal intensity,[19],706
same,SPOT peptide array binding signal intensity,[20],3
same,SPOT peptide array binding signal intensity,[21],≤ 0
same,SPOT peptide array binding signal intensity,[22],≤ 0
same,SPOT peptide array binding signal intensity,[23],992
same,SPOT peptide array binding signal intensity,[24],417
same,SPOT peptide array binding signal intensity,[25],3780
same,SPOT peptide array binding signal intensity,[26],17.5
same,SPOT peptide array binding signal intensity,[27],1
same,SPOT peptide array binding signal intensity,[28],≤ 0
same,SPOT peptide array binding signal intensity,[29],≤ 0
same,SPOT peptide array binding signal intensity,[30],74.5
same,SPOT peptide array binding signal intensity,[31],≤ 0
same,SPOT peptide array binding signal intensity,[32],150
same,SPOT peptide array binding signal intensity,[33],2260
same,SPOT peptide array binding signal intensity,[34],1610
same,SPOT peptide array binding signal intensity,[35],776
same,SPOT peptide array binding signal intensity,[36],1.75
same,SPOT peptide array binding signal intensity,[37],1
same,SPOT peptide array binding signal intensity,[38],2190
same,SPOT peptide array binding signal intensity,[39],60.2
same,SPOT peptide array binding signal intensity,[40],≤ 0
same,SPOT peptide array binding signal intensity,[41],1.5
same,SPOT peptide array binding signal intensity,[42],777
same,SPOT peptide array binding signal intensity,[43],9
same,SPOT peptide array binding signal intensity,[44],≤ 0
PSPSSSPPPIPKTAN,SPOT peptide array binding signal intensity,[45],6.5
same,SPOT peptide array binding signal intensity,[46],2.5
same,SPOT peptide array binding signal intensity,[47],5
same,SPOT peptide array binding signal intensity,[48],2
same,SPOT peptide array binding signal intensity,[49],22.5
same,SPOT peptide array binding signal intensity,[50],1
same,SPOT peptide array binding signal intensity,[51],0.5
same,SPOT peptide array binding signal intensity,[52],≤ 0
same,SPOT peptide array binding signal intensity,[53],27
same,SPOT peptide array binding signal intensity,[54],1
same,SPOT peptide array binding signal intensity,[55],≤ 0
same,SPOT peptide array binding signal intensity,[56],1760
same,SPOT peptide array binding signal intensity,[57],≤ 0
same,SPOT peptide array binding signal intensity,[58],2.33
same,SPOT peptide array binding signal intensity,[59],2.5
same,SPOT peptide array binding signal intensity,[60],2.5
same,SPOT peptide array binding signal intensity,[61],≤ 0
same,SPOT peptide array binding signal intensity,[62],≤ 0
same,SPOT peptide array binding signal intensity,[63],9
same,SPOT peptide array binding signal intensity,[64],1
same,SPOT peptide array binding signal intensity,[65],≤ 0
same,SPOT peptide array binding signal intensity,[66],112
same,SPOT peptide array binding signal intensity,[67],15
same,SPOT peptide array binding signal intensity,[68],1
same,SPOT peptide array binding signal intensity,[69],31.5
same,SPOT peptide array binding signal intensity,[70],≤ 0
same,SPOT peptide array binding signal intensity,[71],≤ 0
same,SPOT peptide array binding signal intensity,[72],≤ 0
same,SPOT peptide array binding signal intensity,[73],4.5
same,SPOT peptide array binding signal intensity,[74],386
same,SPOT peptide array binding signal intensity,[1],15.5
same,SPOT peptide array binding signal intensity,[2],≤ 0
same,SPOT peptide array binding signal intensity,[3],3
same,SPOT peptide array binding signal intensity,[4],5
same,SPOT peptide array binding signal intensity,[5],8.5
same,SPOT peptide array binding signal intensity,[6],≤ 0
same,SPOT peptide array binding signal intensity,[7],9
same,SPOT peptide array binding signal intensity,[8],≤ 0
same,SPOT peptide array binding signal intensity,[9],≤ 0
same,SPOT peptide array binding signal intensity,[10],4
same,SPOT peptide array binding signal intensity,[11],20
same,SPOT peptide array binding signal intensity,[12],≤ 0
same,SPOT peptide array binding signal intensity,[13],≤ 0
same,SPOT peptide array binding signal intensity,[14],≤ 0
same,SPOT peptide array binding signal intensity,[15],50
same,SPOT peptide array binding signal intensity,[16],1
same,SPOT peptide array binding signal intensity,[17],≤ 0
same,SPOT peptide array binding signal intensity,[18],24.5
same,SPOT peptide array binding signal intensity,[19],≤ 0
same,SPOT peptide array binding signal intensity,[20],2350
same,SPOT peptide array binding signal intensity,[21],1200
same,SPOT peptide array binding signal intensity,[22],6.5
same,SPOT peptide array binding signal intensity,[23],≤ 0
same,SPOT peptide array binding signal intensity,[24],2
same,SPOT peptide array binding signal intensity,[25],≤ 0
same,SPOT peptide array binding signal intensity,[26],≤ 0
same,SPOT peptide array binding signal intensity,[27],22.8
same,SPOT peptide array binding signal intensity,[28],8
same,SPOT peptide array binding signal intensity,[29],5
same,SPOT peptide array binding signal intensity,[30],182
same,SPOT peptide array binding signal intensity,[31],0.5
same,SPOT peptide array binding signal intensity,[32],1
same,SPOT peptide array binding signal intensity,[33],≤ 0
same,SPOT peptide array binding signal intensity,[34],≤ 0
same,SPOT peptide array binding signal intensity,[35],0.5
same,SPOT peptide array binding signal intensity,[36],2.5
same,SPOT peptide array binding signal intensity,[37],1.5
same,SPOT peptide array binding signal intensity,[38],≤ 0
same,SPOT peptide array binding signal intensity,[39],1570
same,SPOT peptide array binding signal intensity,[40],3
same,SPOT peptide array binding signal intensity,[41],≤ 0
same,SPOT peptide array binding signal intensity,[42],1.17
same,SPOT peptide array binding signal intensity,[43],2
same,SPOT peptide array binding signal intensity,[44],3
